# In PubChem BioAssay (NCATS):
# Records with an inconclusive call do not appear. Entries that show only a call come without a potency. Active and inactive are the calls of the source. Unless noted, calls follow the shape of the full dose curve.
# Key:
# [1] = target: Estrogen receptor (Homo sapiens) (UniProt P03372); assay: qHTS assay for small molecule antagonists of estrogen receptor alpha signaling (AID 588513; active = well fitted curve in the direction sought with a large enough effect in the signal ratio, with a control signal flat, not every such curve was filed as active; the % refers to the signal ratio)
# Procedure, shortened: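 ER-alpha-UAS-bla GripTite HEK 293 cells in 2% charcoal/dextran-treated FBS medium; compounds titrated (1:2, duplicate), then stimulated with 0.5 nM 17-beta-estradiol for 18 h at 37C. CCF4 beta-lactamase fluorescence; Hill-fit IC50 and efficacy.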
# [2] = target: Estrogen receptor (Homo sapiens) (UniProt P03372); assay: qHTS assay for small molecule agonists of estrogen receptor alpha signaling (AID 588514); also: nearly all actives have a fitted effect of over 70% in size
# Procedure, shortened: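 Fluorescence from CCF4 cleavage reports ER-alpha-driven beta-lactamase expression in HEK 293 cells treated 18 hrs at 37 C. Data normalized to 17-beta-estradiol (20 nM) and DMSO, fitted to Hill equation.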
# [3] = target: Glucocorticoid receptor (Homo sapiens) (UniProt P04150); assay: qHTS assay for small molecule agonists of glucocorticoid receptor signaling (AID 588532; active = well fitted curve in the direction sought with a large enough effect in the signal ratio, with a control signal flat; the % refers to the signal ratio); settings: HeLa MMTV-bla, beta-lactamase ratio, agonist, 18 h; stronger effect = higher value; percent of dexamethasone control, DMSO zero
# Procedure, shortened: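 MMTV-bla HeLa beta-lactamase reporter cells in 1% charcoal/dextran FBS medium, compounds up to 92 uM for 18 h at 37 C, CCF4 readout; normalized to 0.1 uM dexamethasone (100%), EC50 and efficacy from Hill fits.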
# [4] = target: Glucocorticoid receptor (Homo sapiens) (UniProt P04150); assay: qHTS assay for small molecule antagonists of glucocorticoid receptor signaling (AID 588533; active = well fitted inhibition curve with a large enough effect in the signal ratio, with a control signal flat, not every such curve was filed as active; the % refers to the signal ratio;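 also: cells stimulated with 2 nM dexamethasone as agonist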)
# Procedure, shortened: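 Antagonist-mode qHTS: compound titrations added to GRE-bla HeLa cells, then dexamethasone 2 nM final; 18 h, 37 C. CCF4 FRET fluorescence normalized to dexamethasone and DMSO; IC50 from Hill fit.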
# [5] = target: Peroxisome proliferator-activated receptor delta (Homo sapiens) (UniProt Q03181); assay: qHTS assay for small molecule agonists of peroxisome proliferator-activated receptor delta signaling (AID 588534)
# Procedure, shortened: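 EC50 and efficacy values derive from Hill fits of a concentration series in a beta-lactamase reporter cell assay. Exposure is 18 hrs at 37 C, with CCF4 fluorescence as the readout.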
# [6] = qHTS assay for small molecule antagonists of peroxisome proliferator-activated receptor delta signaling (AID 588535; active = well fitted inhibition curve with a large enough effect in the signal ratio, with a control signal flat, not every such curve was filed as active; the % refers to the signal ratio;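 as to max response: cells co-treated with a PPAR-delta agonist as stimulator during compound exposure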); settings: HEK293T PPARd-UAS-bla, beta-lactamase FRET ratio, 18 h; 460 nm channel
# Procedure, shortened: (§1)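 Beta-lactamase reporter read-out (405 nm excitation, 460/530 nm emission) after CCF4 loading for 2 hrs at RT. HEK293T PPAR-delta-UAS-bla cells, 2% charcoal/dextran FBS, compounds for 18 hrs at 37 C. Hill fit gave IC50 and efficacy.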
# [7] = target: Peroxisome proliferator-activated receptor delta (Homo sapiens) (UniProt Q03181); assay: as above
# Procedure, shortened: as §1
# [8] = target: Peroxisome proliferator-activated receptor gamma (Homo sapiens) (UniProt P37231); assay: qHTS assay for small molecule agonists of peroxisome proliferator-activated receptor gamma signaling (AID 588536; active = well fitted curve in the direction sought with a large enough effect in the signal ratio, with a control signal flat, not every such curve was filed as active; the % refers to the signal ratio)
# Procedure, shortened: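 This is an agonist-mode beta-lactamase reporter assay in HEK293 PPAR-gamma-UAS-bla cells with 1% charcoal/dextran FBS. Compound titrations ran 16 h at 37 C before CCF4 detection. EC50 and efficacy are Hill fits scaled to 2 uM rosiglitazone (100%) and DMSO basal.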
# [9] = target: Peroxisome proliferator-activated receptor gamma (Homo sapiens) (UniProt P37231); assay: qHTS assay for small molecule antagonists of peroxisome proliferator-activated receptor gamma signaling (AID 588537; active = well fitted inhibition curve with a large enough effect in the signal ratio, with a control signal flat, not every such curve was filed as active; the % refers to the signal ratio;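 also: reporter cells co-stimulated with 50 nM rosiglitazone agonist during compound treatment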)
# Procedure, shortened: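 Read-out: CCF4 fluorescence (ex 405, em 460/530 nm) after 2 h at RT. Cells were HEK293 carrying a UAS-bla reporter and treated 16 h at 37 C with compound plus rosiglitazone (50 nM final). Normalized to rosiglitazone and DMSO.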
# [10] = qHTS assay for small molecule agonists of retinoid X receptor alpha signaling (AID 588544); settings: HEK293T RXRa-UAS-bla, beta-lactamase reporter, 18 h; 530 nm emission
# [11] = target: Retinoic acid receptor RXR-alpha (Homo sapiens) (UniProt P19793); assay: as above
# [12] = target: Thyroid hormone receptor beta (Homo sapiens) (UniProt P10828); assay: qHTS assay for small molecule agonists of thyroid hormone receptor beta signaling (AID 588545)
# Procedure, shortened: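 TR-UAS-bla-GripTite HEK 293 cells in medium with 2% charcoal/dextran FBS, 0.1 mM NEAA and 1 mM sodium pyruvate were treated with titrated compounds for 18 hrs at 37 C. Beta-lactamase reporter was read with CCF4 dye (ex 405, em 460/530 nm); EC50 from Hill fits.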
# [13] = qHTS assay for small molecule antagonists of retinoid X receptor alpha signaling (AID 588546; active = well fitted inhibition curve with a large enough effect in the signal ratio, with a control signal flat, not every such curve was filed as active; the % refers to the signal ratio;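 also: cells stimulated with 9-cis-retinoic acid as agonist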); settings: HEK293T RXRa-UAS-bla, beta-lactamase ratio, antagonist mode; measured here: W530 green channel, cytotoxicity proxy
# Procedure, shortened: (§2)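 Beta-lactamase reporter inhibition, read as CCF4 fluorescence ratio (ex 405, em 460/530 nm) after 2 h at RT. HEK293T UAS-bla cells, 2500/well, were stimulated with 9-cis-RA at 500 or 100 nM final alongside test compound for 18 h at 37 C.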
# [14] = target: Retinoic acid receptor RXR-alpha (Homo sapiens) (UniProt P19793); assay: as above; settings: HEK293T RXRa-UAS-bla, beta-lactamase ratio, antagonist mode
# Procedure, shortened: as §2
# [15] = target: Thyroid hormone receptor beta (Homo sapiens) (UniProt P10828); assay: qHTS assay for small molecule antagonists of thyroid hormone receptor beta signaling (AID 588547; active = well fitted inhibition curve with a large enough effect in the signal ratio, with a control signal flat, not every such curve was filed as active; the % refers to the signal ratio;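 also: cells stimulated with 0.4 nM T3 agonist during compound exposure; series mostly up to about 77 µM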); settings: TR-UAS-bla HEK293, beta-lactamase ratio, antagonist mode, 18 h
# Procedure, shortened: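 TR-UAS-bla GripTite HEK293 cells in 2% charcoal/dextran FBS medium; compounds 0.59 nM to 92 uM with T3 at 0.4nM final, 18 h at 37 C. Beta-lactamase read by CCF4 fluorescence (460/530 nm); Hill fits gave IC50 and efficacy.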
# [16] = qHTS assay for small molecule agonists of the antioxidant response element (ARE) signaling pathway (AID 651741; active = well fitted activation curve with a large enough effect in the signal ratio; the % refers to the signal ratio)
# Procedure, shortened: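 HepG2 ARE-bla reporter cells, 2,000/well; 5 h settle at 37 C/5% CO2; compound pin transfer (23 nL, DMSO); 16 h at 37 C; LiveBLAzer B/G FRET substrate, 2 h RT; fluorescence intensity read.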
# [17] = qHTS assay for small molecule activators of the p53 signaling pathway (AID 651743; active = well fitted activation curve with a large enough effect in the signal ratio, not every such curve was filed as active; the % refers to the signal ratio; also: series mostly up to about 92 µM); settings: HCT-116 p53RE-bla, beta-lactamase FRET ratio, 16 h; activation: stronger effect = higher value
# Procedure, shortened: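 Reporter: beta-lactamase driven by p53 response elements, stably integrated in HCT-116 cells. Cells seeded at 4,000/well, 5 h preincubation, compound (DMSO) 16 h at 37 C; B/G FRET substrate 2 h RT; fluorescence intensity read.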
# [18] = qHTS assay for environmental chemicals that activate the Aryl hydrocarbon Receptor (AhR) signaling pathway (AID 651777; active = well fitted curve in the direction sought with a large enough effect; an effect the other way counts as inactive or inconclusive; also: nearly all actives have a fitted effect of over 15% in size); settings: 1A2-DRE human hepatoma cells, luciferase, 24 h; activation: stronger effect = higher value
# Procedure, shortened: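 Luminescence (One-Glo, 30 min, room temperature) reports AhR-driven luciferase in stably transfected human hepatoma cells bearing DRE and CYP1A2 promoter. Cells (1,200/well) were treated with compound for 24 hr at 37 C in qHTS format.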
# [19] = target: Peroxisome proliferator-activated receptor alpha (Homo sapiens) (UniProt Q07869); assay: qHTS assay for small molecule agonists of the peroxisome proliferator-activated receptor alpha (PPARalpha) signaling pathway (AID 651778; active = well fitted curve in the direction sought with a large enough effect; an effect the other way counts as inactive or inconclusive); settings: PathHunter PPARalpha complementation, chemiluminescence, 6 h; stronger effect = higher value
# Procedure, shortened: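 Enzyme-fragment complementation assay in which ligand-bound PPARalpha translocates and forms an active enzyme that generates chemiluminescence. Cells were plated overnight, exposed to compound for 6 hr at 37 C, and then given detection reagent for 60 min at room temperature.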
# [20] = qHTS assay for small molecule agonists of the antioxidant response element (ARE) signaling pathway measured by Nrf2-dependant transcriptional activity (AID 720636; active = well fitted curve in the direction sought with a large enough effect in the repeat runs; an effect the other way counts as inactive or inconclusive)
# Procedure, shortened: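 Nrf2-dependent transcription read as ONE-Glo luciferase signal from ARE-luc HepG2 reporter cells after 16 hr compound treatment at 37 C, 5% CO2, in assay medium with 1% dialyzed FBS.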
# [21] = qHTS assay for small molecule agonists of the antioxidant response element (ARE) signaling pathway measured by Nrf2-dependant transcriptional activity - cell viability counter screen (AID 720653; active = well fitted curve in the direction sought with a large enough effect in the repeat runs; an effect the other way counts as inactive or inconclusive); settings: ARE-bla HepG2 viability, CellTiter-Glo ATP luminescence, 16 h; max response: stronger effect = lower value
# Procedure, shortened: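 ARE-bla HepG2 cells treated with compounds for 16 h at 37C; this counter screen measures viability as intracellular ATP by CellTiter-Glo luminescence after 30 min at room temperature.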
# [22] = qHTS assay for cell viability of HEK293 cells (AID 743288; active = well fitted curve in the direction sought with a large enough effect; an effect the other way counts as inactive or inconclusive; also: nearly all actives have a fitted effect of over 50% in size); settings: ATP luminescence (CellTiter-Glo), 18 h; max response: stronger effect = lower value
# Procedure, shortened: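 Steps: plate 2,000 parental HEK293 cells per well; incubate ≥5 h, 37 C; add compounds in DMSO; incubate 18 h, 37 C; add CellTiter-Glo; wait 30 min at room temperature; read luminescence.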
# [23] = qHTS assay for cell viability of the p53RE-bla HCT-116 cell line (AID 743292; active = well fitted curve in the direction sought with a large enough effect; an effect the other way counts as inactive or inconclusive; also: nearly all actives have a fitted effect of over 55% in size)
# Procedure, shortened: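 ATP-based luminescent viability (CellTiter-Glo, 30 min RT) after 16 h compound treatment at 37 C of p53RE-bla HCT-116 cells, seeded at 4,000 cells/well and rested 5 h before dosing.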
# [24] = qHTS for Inhibitors of the Functional Ribonucleoprotein Complex (vRNP) of Lassa (LASV) Arenavirus: LASV Primary Screen - GLuc reporter signal (AID 1347082; calls by dose curve; tested in HEK293 reporter line; also: series mostly up to about 57 µM; nearly all actives have a fitted effect of over 60% in size)
# [25] = qHTS for Inhibitors of the Functional Ribonucleoprotein Complex (vRNP) of Lassa (LASV) Arenavirus: Viability assay - alamar blue signal for LASV Primary Screen (AID 1347083; calls by dose curve; tested in HEK293 reporter line; also: series mostly up to about 57 µM; nearly all actives have a fitted effect of over 80% in size)
# [26] = qHTS for Inhibitors of the Functional Ribonucleoprotein Complex (vRNP) of Lymphocytic Choriomeningitis Arenaviruses (LCMV): Viability assay - alamar blue signal for LCMV Primary Screen (AID 1347085; calls by dose curve; tested in HEK293 reporter line; also: series mostly up to about 57 µM; nearly all actives have a fitted effect of over 80% in size)
# [27] = target: Nucleoprotein (Lymphocytic choriomeningitis virus (strain Armstrong)) (UniProt P09992); assay: qHTS for Inhibitors of the Functional Ribonucleoprotein Complex (vRNP) of Lymphocytic Choriomeningitis Arenaviruses (LCMV): LCMV Primary Screen - GLuc reporter signal (AID 1347086); also: series mostly up to about 57 µM; nearly all actives have a fitted effect of over 70% in size
# [28] = target: Nuclear receptor subfamily 1 group I member 2 (Rattus norvegicus) (UniProt Q9R1A7); assay: qHTS assay for small molecule activators of the rat pregnane X receptor (rPXR) signaling pathway (AID 651751; call rule not given here); settings: rPXR reporter cells, luciferase (One-Glo), 24 h
# [29] = qHTS assay for small molecule activators of the human pregnane X receptor (PXR) signaling pathway (AID 720659; call rule not given here)
# Chain of Retinoic acid receptor RXR-alpha (Homo sapiens) (P19793 whole entry, looked up): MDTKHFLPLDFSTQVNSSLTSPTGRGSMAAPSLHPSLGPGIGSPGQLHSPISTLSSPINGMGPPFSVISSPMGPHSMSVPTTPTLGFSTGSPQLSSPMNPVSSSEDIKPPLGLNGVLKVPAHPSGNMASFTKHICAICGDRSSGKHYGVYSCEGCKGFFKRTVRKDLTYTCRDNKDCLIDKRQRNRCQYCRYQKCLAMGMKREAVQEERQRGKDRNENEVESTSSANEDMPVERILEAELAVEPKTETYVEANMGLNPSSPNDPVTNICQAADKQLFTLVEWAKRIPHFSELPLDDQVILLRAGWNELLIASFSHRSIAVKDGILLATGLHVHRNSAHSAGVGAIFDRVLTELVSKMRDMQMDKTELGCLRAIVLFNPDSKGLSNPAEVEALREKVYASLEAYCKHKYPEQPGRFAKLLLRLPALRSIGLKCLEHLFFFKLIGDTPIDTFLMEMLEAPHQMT
# Chain of Estrogen receptor (Homo sapiens) (P03372 whole entry, looked up): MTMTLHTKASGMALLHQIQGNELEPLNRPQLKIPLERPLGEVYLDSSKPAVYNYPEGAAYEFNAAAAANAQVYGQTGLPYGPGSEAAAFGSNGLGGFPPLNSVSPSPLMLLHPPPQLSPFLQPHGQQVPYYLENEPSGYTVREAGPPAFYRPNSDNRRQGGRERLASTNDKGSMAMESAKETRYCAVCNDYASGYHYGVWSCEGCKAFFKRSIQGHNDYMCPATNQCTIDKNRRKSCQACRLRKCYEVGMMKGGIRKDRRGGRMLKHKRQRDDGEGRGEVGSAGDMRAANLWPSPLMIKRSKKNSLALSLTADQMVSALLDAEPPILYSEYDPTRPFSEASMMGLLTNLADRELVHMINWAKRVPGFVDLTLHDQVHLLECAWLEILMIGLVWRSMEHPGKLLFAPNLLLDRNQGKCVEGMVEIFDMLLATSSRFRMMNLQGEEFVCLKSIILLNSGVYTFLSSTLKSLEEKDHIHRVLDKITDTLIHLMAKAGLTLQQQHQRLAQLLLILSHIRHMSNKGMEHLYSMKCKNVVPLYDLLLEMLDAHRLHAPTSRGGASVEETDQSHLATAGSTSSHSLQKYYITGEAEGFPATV
# Chain of Glucocorticoid receptor (Homo sapiens) (P04150 whole entry, looked up): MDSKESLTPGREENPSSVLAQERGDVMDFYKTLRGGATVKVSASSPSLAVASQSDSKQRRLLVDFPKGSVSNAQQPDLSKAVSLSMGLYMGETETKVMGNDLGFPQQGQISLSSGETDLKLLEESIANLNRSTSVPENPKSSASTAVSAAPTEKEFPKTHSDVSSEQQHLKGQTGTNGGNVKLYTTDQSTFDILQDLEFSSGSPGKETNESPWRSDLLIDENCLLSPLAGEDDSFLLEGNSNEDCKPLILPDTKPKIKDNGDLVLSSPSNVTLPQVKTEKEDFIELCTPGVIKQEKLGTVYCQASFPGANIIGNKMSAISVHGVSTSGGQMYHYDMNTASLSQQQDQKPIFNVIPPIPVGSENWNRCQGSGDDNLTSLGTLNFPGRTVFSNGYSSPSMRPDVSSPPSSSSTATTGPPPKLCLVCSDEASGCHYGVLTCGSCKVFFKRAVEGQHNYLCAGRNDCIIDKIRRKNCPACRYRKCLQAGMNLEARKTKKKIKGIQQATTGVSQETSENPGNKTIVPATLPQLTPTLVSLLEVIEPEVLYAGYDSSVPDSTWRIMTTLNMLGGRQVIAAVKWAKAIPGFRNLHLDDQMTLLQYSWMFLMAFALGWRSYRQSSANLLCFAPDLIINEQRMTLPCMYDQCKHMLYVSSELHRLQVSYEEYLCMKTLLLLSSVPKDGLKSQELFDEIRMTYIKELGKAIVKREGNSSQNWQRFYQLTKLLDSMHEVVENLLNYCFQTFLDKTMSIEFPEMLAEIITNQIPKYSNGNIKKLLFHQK
# Chain of Peroxisome proliferator-activated receptor gamma (Homo sapiens) (P37231 whole entry, looked up): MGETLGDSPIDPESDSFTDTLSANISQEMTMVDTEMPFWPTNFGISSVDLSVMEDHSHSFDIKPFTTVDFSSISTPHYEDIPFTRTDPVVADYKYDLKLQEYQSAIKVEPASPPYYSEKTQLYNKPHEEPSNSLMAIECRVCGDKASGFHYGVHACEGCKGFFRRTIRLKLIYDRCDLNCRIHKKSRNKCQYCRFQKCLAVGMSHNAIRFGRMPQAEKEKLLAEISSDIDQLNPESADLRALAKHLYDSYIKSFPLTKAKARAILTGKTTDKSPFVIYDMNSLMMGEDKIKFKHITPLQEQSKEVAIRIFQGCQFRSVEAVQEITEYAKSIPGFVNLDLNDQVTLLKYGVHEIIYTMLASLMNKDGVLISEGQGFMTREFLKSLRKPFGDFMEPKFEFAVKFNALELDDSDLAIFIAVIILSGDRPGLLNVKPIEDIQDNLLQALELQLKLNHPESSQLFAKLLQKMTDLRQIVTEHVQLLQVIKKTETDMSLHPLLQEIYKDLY
# Chain of Peroxisome proliferator-activated receptor delta (Homo sapiens) (Q03181 whole entry, looked up): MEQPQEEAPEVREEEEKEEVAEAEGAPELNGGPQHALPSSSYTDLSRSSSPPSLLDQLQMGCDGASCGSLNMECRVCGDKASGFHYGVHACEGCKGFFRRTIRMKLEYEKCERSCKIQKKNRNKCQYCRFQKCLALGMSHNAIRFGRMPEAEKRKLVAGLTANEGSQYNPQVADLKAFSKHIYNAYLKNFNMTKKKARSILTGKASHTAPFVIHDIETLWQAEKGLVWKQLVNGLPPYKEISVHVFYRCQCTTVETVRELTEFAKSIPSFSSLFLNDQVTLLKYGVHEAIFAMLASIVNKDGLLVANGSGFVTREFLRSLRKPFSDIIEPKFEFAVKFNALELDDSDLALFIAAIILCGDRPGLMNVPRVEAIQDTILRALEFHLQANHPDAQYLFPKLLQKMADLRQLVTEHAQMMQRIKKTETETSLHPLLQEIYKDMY
# Chain of Thyroid hormone receptor beta (Homo sapiens) (P10828 whole entry, looked up): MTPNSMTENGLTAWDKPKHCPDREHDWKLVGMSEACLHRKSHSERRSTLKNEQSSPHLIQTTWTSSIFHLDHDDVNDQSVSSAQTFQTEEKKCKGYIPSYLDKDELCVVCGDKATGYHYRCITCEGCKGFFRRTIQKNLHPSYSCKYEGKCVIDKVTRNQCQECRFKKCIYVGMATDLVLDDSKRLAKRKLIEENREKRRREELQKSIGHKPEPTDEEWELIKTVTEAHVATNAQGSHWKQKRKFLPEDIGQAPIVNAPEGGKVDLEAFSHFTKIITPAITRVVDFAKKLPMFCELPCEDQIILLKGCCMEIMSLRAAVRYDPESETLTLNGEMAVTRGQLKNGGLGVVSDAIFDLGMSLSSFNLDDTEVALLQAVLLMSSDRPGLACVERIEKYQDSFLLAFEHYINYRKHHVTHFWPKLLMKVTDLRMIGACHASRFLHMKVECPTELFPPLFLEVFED
# Chain of Peroxisome proliferator-activated receptor alpha (Homo sapiens) (Q07869 whole entry, looked up, the tested form may be a part): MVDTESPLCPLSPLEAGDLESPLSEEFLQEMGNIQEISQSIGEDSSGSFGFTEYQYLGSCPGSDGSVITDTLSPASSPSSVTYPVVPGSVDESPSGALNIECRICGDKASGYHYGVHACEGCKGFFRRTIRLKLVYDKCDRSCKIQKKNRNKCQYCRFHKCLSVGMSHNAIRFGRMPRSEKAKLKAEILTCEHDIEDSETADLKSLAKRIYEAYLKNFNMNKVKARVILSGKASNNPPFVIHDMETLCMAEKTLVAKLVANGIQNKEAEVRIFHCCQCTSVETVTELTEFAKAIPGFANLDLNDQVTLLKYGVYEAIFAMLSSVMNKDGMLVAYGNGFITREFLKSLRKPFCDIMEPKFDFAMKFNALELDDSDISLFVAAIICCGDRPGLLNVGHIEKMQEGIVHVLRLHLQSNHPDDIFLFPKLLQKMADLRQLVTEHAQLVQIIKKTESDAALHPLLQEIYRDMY
# Chain of Nuclear receptor subfamily 1 group I member 2 (Rattus norvegicus) (Q9R1A7 whole entry, looked up): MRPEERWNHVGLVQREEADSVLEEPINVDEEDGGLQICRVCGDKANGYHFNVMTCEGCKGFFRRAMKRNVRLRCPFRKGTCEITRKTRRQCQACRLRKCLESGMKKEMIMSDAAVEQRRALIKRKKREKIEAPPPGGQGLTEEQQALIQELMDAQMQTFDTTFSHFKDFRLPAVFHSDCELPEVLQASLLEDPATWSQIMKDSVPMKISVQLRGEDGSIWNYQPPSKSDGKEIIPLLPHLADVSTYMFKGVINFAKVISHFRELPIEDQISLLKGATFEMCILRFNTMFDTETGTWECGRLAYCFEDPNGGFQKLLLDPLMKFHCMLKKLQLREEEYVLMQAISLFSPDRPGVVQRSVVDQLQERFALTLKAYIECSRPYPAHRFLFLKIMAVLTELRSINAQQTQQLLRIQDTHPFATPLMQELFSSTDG
# Chain of Nucleoprotein (Lymphocytic choriomeningitis virus (strain Armstrong)) (P09992 whole entry, looked up): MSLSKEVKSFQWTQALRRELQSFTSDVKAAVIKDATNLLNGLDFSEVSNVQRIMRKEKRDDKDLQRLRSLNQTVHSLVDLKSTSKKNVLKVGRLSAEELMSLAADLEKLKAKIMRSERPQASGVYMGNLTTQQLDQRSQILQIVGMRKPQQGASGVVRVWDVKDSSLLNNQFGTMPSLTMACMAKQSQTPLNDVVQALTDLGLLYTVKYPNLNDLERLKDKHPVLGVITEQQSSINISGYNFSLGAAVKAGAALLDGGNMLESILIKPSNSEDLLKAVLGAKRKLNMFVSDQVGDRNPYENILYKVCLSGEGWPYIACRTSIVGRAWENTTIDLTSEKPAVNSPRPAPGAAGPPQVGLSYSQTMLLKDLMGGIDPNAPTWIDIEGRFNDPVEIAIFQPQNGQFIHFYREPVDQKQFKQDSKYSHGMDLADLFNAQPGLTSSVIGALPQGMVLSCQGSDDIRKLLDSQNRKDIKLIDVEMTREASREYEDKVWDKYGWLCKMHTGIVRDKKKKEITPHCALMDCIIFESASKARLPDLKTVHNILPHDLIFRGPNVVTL
structure (smiles),measurement,setting,value
C[C@H]1O[C@H](OC2[C@@H](O)[C@@H](O)C(O)[C@H](O)[C@H]2O)[C@@H](N)C[C@@H]1N=C(N)C(=O)O (some centres undefined),Potency,[1],inactive
same,Potency,[2],inactive
same,activation,[3],-3.89% (inactive)
same,Potency,[4],inactive
same,Potency,[5],inactive
same,max response,[6],-16.5%
same,outcome,[7],inactive
same,outcome,[8],inactive
same,Potency,[9],inactive
same,max response,[10],-7.18%
same,outcome,[11],inactive
same,Potency,[12],inactive
same,max response,[13],-6.74%
same,max response,[14],-1.33% (inactive)
same,activity change % (negative = inhibition),[15],1.51% (inactive)
same,Potency,[16],inactive
same,activation,[17],0.472% (inactive)
same,activation,[18],-0.0561% (inactive)
same,max response,[19],-0.85% (inactive)
same,Potency,[20],inactive
same,max response,[21],3.51% (inactive)
same,max response,[22],0.169% (inactive)
same,outcome,[23],inactive
same,Potency,[24],inactive
same,Potency,[25],inactive
same,Potency,[26],inactive
same,Potency,[27],inactive
same,max response,[28],-0.488% (inactive)
same,outcome,[29],inactive
